PubChem BioAssay AID743269 (The Scripps Research Institute Molecular Screening Center, 2014)
Out of some 370,000 compounds screened, about 2,400 (0.65%) were called active. What follows is part of a selection rich in actives, with near analogues and random picks from the rest. Unmarked numbers belong to inactive results.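 Rule for the calls: active = inhibition above the screen-wide mean plus 3 SD (cut at about 13% in these data); inactive = the rest.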

These compounds were tested on HIV-1 integrase (with human LEDGF/p75) (assay: blockers of LEDGF/p75-dependent integrase strand transfer – biochemical, TR-FRET, high throughput, primary screen (AID 743269;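 note: signal is the Cy5 over europium emission ratio at 671 and 618 nm; 0% = plate median of compound wells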)). Details: TR-FRET IN-LEDGF/p75 DNA integration, Eu/Cy5; at 3.7 µM; stronger effect = higher value.

Row | SMILES | inhibition
1 | CCOC(=O)C1=C(C)NC2=C(C(=O)CC(C)(C)C2)C1c1ccc2c(c1)OCO2 (stereo not given) | -1.19%
2 | COc1cc(-c2nnc(NC(=O)CS(=O)(=O)c3ccc(Cl)cc3)o2)cc(OC)c1OC | 15.4% (active)
3 | CCCn1c(C)cc(-c2csc(NC(=O)CCc3nc4ccccc4c(=O)[nH]3)n2)c1C | 5.25%
4 | O=C(CCS(=O)(=O)c1ccccc1)Nc1ccc(Cl)c(Cl)c1 | -0.44%
5 | O=C(CSc1nc2sc3c(c2c(=O)n1-c1ccccc1)CCCC3)NN=Cc1ccc(OCc2ccccc2)cc1 | -1.95%
6 | O=c1ccc2c(-c3ccccc3S(=O)(=O)O)c3ccc(O)c(O)c3oc-2c1O | 84% (active)
7 | Cc1cccc(C(=O)Nc2c(-c3ccc(F)cc3)nc3ncccn23)c1 | 1.19%
8 | CCOc1c(Br)cc(/C=C2\C(=O)N(CCC#N)N=C2C)cc1OC | 36% (active)
9 | CCc1cc2cc(OC)ccc2nc1SCC(=O)Nc1cc(OC)c(OC)cc1C(=O)O | 17.2% (active)
10 | C#CCCN([C@H](C(=O)OC)C(C)C)S(=O)(=O)c1ccc(F)cc1Br | -3.33%
11 | O=C(Nc1c(-c2ccccc2)nc2c(Br)cc(Br)cn12)c1ccco1 | 1.6%
12 | C=CCN1C(=O)C(O)(CC(=O)c2ccccn2)c2ccccc21 (stereo not given) | 15.4% (active)
13 | Cc1cccc2cc3c(N)c(C(=O)N4CCCc5ccccc54)sc3nc12 | 1.54%
14 | CC(=O)c1ccccc1NC(=O)COC(=O)C1COc2ccccc2O1 (stereo not given) | -3.4%
15 | O=C(NCc1ccc(Cl)cc1)C1CCCN(c2nc3ccccc3o2)C1 (stereo not given) | -2.98%
16 | CCOC(=O)c1ccc(NC(=O)CSc2ncccn2)cc1 | 21.2% (active)
17 | Oc1ccc(N=Cc2sc3ccccc3c2Cl)cc1 | 27.5% (active)
18 | CC(=O)c1ccc(OCC(=O)N(C)C2CCS(=O)(=O)C2)cc1 (stereo not given) | 1.55%
19 | CCOC(=O)[C@@]12CN(C(=O)OC(C)(C)C)CC=C1N(Cc1ccc(OC)cc1)C(=O)[C@H]2CC(=O)NCc1ccc(OC)c(OC)c1 | -2.96%
20 | COC(=O)C[C@@H]1CC[C@@H]2[C@@H](COc3ccc(NC(=O)Nc4ccc(F)c(F)c4)cc3C(=O)N2C)O1 | 0.03%
21 | NC1=NN(c2cccc(C(=O)O)c2)C(=O)C1 | 13.8% (active)
22 | O=C(NC1CCCC1)C1CSCCS(=O)(=O)N1Cc1ccccc1 (stereo not given) | 0.83%
23 | CCOC(=O)[C@]12CCCCC/C=C\1N(Cc1ccc(OC)cc1)C(=O)[C@H]2CC(=O)NCc1ccc(C)o1 | -2.04%

Row | SMILES | inhibition
24 | CCCC1CCC2(CCCN2CCOC(=O)NCc2ccccc2)CC1 (stereo not given) | -0.38%
25 | CCc1cc2c(NC3CCCC3)ncnc2s1 | -1.83%
26 | CCCCCN1CCCCC(NC(=O)C(C)CCC)C1=O (stereo not given) | -0.51%
27 | CC(C)(C)OC(=O)NCc1cc(F)ccc1/C=C/S(=O)(=O)NCCc1ccccc1 | 1.04%
28 | C=CCN1C(=O)[C@@H](CC(=O)NCC2CCCCC2)[C@]2(C(=O)OC)CCCCC=C12 | 0.59%
29 | COc1ccc([C@H]2OC(=O)C[C@H]2C(=O)N2CCN(c3ccccc3F)CC2)cc1OC | 1.9%
30 | O=C(COC(=O)Cc1ccc(Br)cc1)Nc1ccc(N2CCOCC2)cc1 | -6.57%
31 | Cc1ccc(C(=O)OC(C)CN2CCOCC2)cc1 (stereo not given) | 57.5% (active)
32 | COc1ccc(Cn2ccc3ccc(-c4ccc5ccn(Cc6ccccc6C)c5c4)cc32)cc1 | -3.41%
33 | CN(C)c1ccc(NC(=O)NC2CCCCN(Cc3ccc(Cl)cc3)C2=O)cc1 (stereo not given) | 6.63%
34 | c1coc(CCNc2ncnc3ccc(-c4ccc5c(c4)OCO5)cc23)c1 | 2.41%
35 | CN(C(N)=NC(=O)/C=C/c1ccccc1)C(C#Cc1ccccc1)Cc1ccccc1 (stereo not given) | 2.02%
36 | C=CCN1[C@@H](Cc2ccccc2)COc2cccc(N3CCSCC3)c2S1(=O)=O | 1.03%
37 | CCCC[C@H](C(=O)N(CC)c1ccccc1)[C@@H](O)c1ccc2ccccc2c1 | -3.33%
38 | COCc1cc(C)nc2sc3c(=O)n(-c4cccc5ccccc45)nnc3c12 | 18.6% (active)
39 | CCOC(=O)C1CCN(C(=O)C(C)(C)NC(=O)Nc2ccccc2Cl)CC1 | -0.46%
40 | O=C(Nc1nc(-c2ccco2)c(-c2ccco2)s1)c1ccco1 | 68.8% (active)
41 | O=C(Cn1c(=O)n(Cc2ccco2)c(=O)c2ccccc21)NCC1CCCO1 (stereo not given) | 2.8%
42 | CC(C)C(C#CC1CC1)N(Cc1ccc2c(c1)OCO2)C(N)=NC(=O)/C=C/c1cccc(C(F)(F)F)c1 (stereo not given) | -0.12%
43 | COC(=O)C1=C(C)N(C)C(=O)NC1c1ccc([N+](=O)[O-])o1 (stereo not given) | 46.5% (active)
44 | Cc1cc(Oc2ccc(Cl)cc2)nc(SCC(=O)c2ccccc2)n1 | 35.9% (active)
45 | CC(CCN1CCC(C(O)(c2ccccc2)c2ccccc2)CC1)Oc1ccc(C(F)(F)F)cc1 (stereo not given) | -3.25%
46 | O=C(NNC(=S)NC1CCCCC1)c1ccccc1Cl | 0.05%

Row | SMILES | inhibition
47 | Cc1ccc(-n2c(SCC(=O)Nc3cccc4ccccc34)nnc2-c2ccccn2)cc1 | -0.35%
48 | O=S1(=O)c2ccc(Br)cc2OC[C@H](Cc2ccccc2)N1Cc1cn(Cc2ccccc2)nn1 | -5.3%
49 | CC1(C(=O)NS(=O)(=O)c2ccc(C#N)cc2)CCN1C(=O)c1ccc(C2CCCCC2)cc1 (stereo not given) | -1.93%
50 | COC(=O)C1CN(CC(C)C)CCS(=O)(=O)N1Cc1ccc(C)cc1 (stereo not given) | 1.62%
51 | CCOC(=O)c1c(C)oc(C)c(C(=O)OCC)c1=O | 3.08%
52 | O=C(CSc1nc2ccccc2n1Cc1ccccc1)NNC(=S)Nc1ccccc1 | 5.2%
53 | CCCCCCN1CCS(=O)(=O)N(Cc2ccc(C(F)(F)F)cc2)C(C(=O)OC)C1 (stereo not given) | -2.95%
54 | O=S1(=O)c2ccc(Br)cc2OC[C@@H](Cc2ccccc2)N1Cc1cn(Cc2ccco2)nn1 | 5.73%
55 | COC(=O)c1cccc(Cn2ccc3ccc(-c4ccc5ccn(C(=O)C6CCCCC6)c5c4)cc32)c1 | 0.91%
56 | Cn1c(-c2ccc(F)cc2)cnc1SCC(=O)NNC(=O)Cc1ccccc1 | -1.96%
57 | COc1ccnc(C(=O)N2CCC(Oc3cccnc3)CC2)c1 | -0.27%
58 | COc1ccc(C#CCNCc2ccc(OC)cc2OC)cc1 | -3.69%
59 | Cc1ccc(Cc2cnc(N)s2)o1 | 31.2% (active)
60 | CN(CCc1ccccc1)C(=O)Cn1nc(-c2ccccc2)ccc1=O | -1.71%
61 | Cc1ccnc(NS(=O)(=O)c2ccc(NC(=O)c3ccc(S(=O)(=O)N4CCOCC4)cc3)cc2)n1 | -0.6%
62 | COC(=O)[C@]12C[C@H](CC(=O)NCCCN3CCCC3=O)C(=O)N(CCc3ccc(OC)c(OC)c3)C1=C[C@H](COCc1ccccc1)O[C@@H]2C | -3.08%
63 | CC(C)(C)OC(=O)NCCc1ccccc1/C=C/S(=O)(=O)NCc1ccc(F)cc1 | -1.63%
64 | CN(C)[C@H]1CCN(c2cccc3c2S(=O)(=O)N2CC[C@H](C2)O3)C1 | 2.98%
65 | COc1ccnc(NC(=S)N2CCN(c3ncc(C(F)(F)F)cc3Cl)CC2)c1 | 4.7%
66 | C[C@H](C(=O)N(C)c1ccccc1)[C@@H](O)c1ccc2ccccc2c1 | -3.07%
67 | NS(=O)(=O)c1ccc(CCNC(=O)CN2C(=O)c3ccccc3S2(=O)=O)cc1 | 4.15%
68 | Cc1ccc(NC(=O)c2cc(C)nn2-c2ccccc2)c(C)c1 | -1.51%
69 | CC(=O)O[C@H]1CC[C@@]2(C)[C@@H](CC[C@@H]3[C@@H]2CC[C@]2(C)[C@@H](C(C)(C)O)C[C@@H]32)C1 | 0.72%

Row | SMILES | inhibition
70 | CCC(c1ccc(NC(=O)OC(C)(C)C)cc1)c1cc(OC)cc(OC)c1 (stereo not given) | -0.14%
71 | COC(=O)C1CN(CCc2ccccc2)CCS(=O)(=O)N1Cc1ccc(F)cc1 (stereo not given) | -0.36%
72 | O=C(C1CCN(S(=O)(=O)c2ccccc2)CC1)N1CCN(C2CCCCC2)CC1 | -2.53%
73 | CCOc1ccc(NC(=S)NC(=O)/C=C/c2ccc(OC)cc2)c([N+](=O)[O-])c1 | 5.44%
74 | CCN1CCN(C(=O)C2CCN(S(=O)(=O)c3cc(Cl)ccc3Cl)CC2)CC1 | 1.63%
75 | O=C1C=CC(=O)N1c1ccc(N2CCCCC2)cc1 | 14.3% (active)
76 | CCCCNC(=O)C[C@H]1C(=O)N(Cc2ccc(OC)cc2)C2=CCCC[C@@]21C(=O)OCC | -5.02%
77 | COC(=O)c1cc(N2CCNCC2)nc2ccccc12 | -3.62%
78 | CCC(C)[C@@H](C(=O)OC)N(CCc1cn(Cc2ccccc2)nn1)S(=O)(=O)c1ccccc1Br (stereo not given in full) | 1.03%
79 | Cc1ccc(C)c(-c2nnc(NC(=O)CS(=O)(=O)c3ccccc3)o2)c1 | -2.12%
80 | O=C(CNS(=O)(=O)c1ccccc1F)N1CCN(c2ccccn2)CC1 | -3.63%
81 | CC(C)(C)c1ccc(C(=O)Nc2cc(Cl)c(Br)cc2C(=O)O)cc1 | 5.86%
82 | NC1=CC(=O)C(=O)c2cccnc21 | 40% (active)
83 | CN(CCO)c1cccc2c1S(=O)(=O)N(Cc1cn(Cc3ccc(C(F)(F)F)cc3)nn1)Cc1ccccc1O2 | 5.32%
84 | CC(C(=O)Nc1ccc(S(=O)(=O)N2CCCC2)cc1)N(C)Cc1ccc(F)cc1 (stereo not given) | -5.41%
85 | COC(=O)c1cc(OC)c(OC)cc1NC(=O)CSc1ccc(C)cc1 | -3.23%
86 | COc1ccc(OC)c(NC(=O)CSc2nc(-c3ccccc3)cc(=O)[nH]2)c1 | 2.74%
87 | COc1cc(-c2nnc(NC(=O)C3=COCCO3)o2)cc(OC)c1OC | 5.65%
88 | CCOc1ccc(CN2CCN(Cc3ccc(C)o3)CC2CCO)cc1 (stereo not given) | -3.16%
89 | C[C@H]([C@@H](O)[C@@H](O)[C@@H](C)C(C)(C)C)[C@H]1CC[C@H]2C3CC[C@H]4C[C@H](OS(=O)(=O)O)[C@@H](OS(=O)(=O)O)C[C@]4(C)[C@H]3CC[C@]12C (stereo not given in full) | 22.1% (active)
90 | CN1C[C@]2(C=C3CCCCC3n3c(=O)n(-c4ccccc4)c(=O)n32)N=C1NC(=O)c1ccccc1 (stereo not given in full) | 0.62%
